The supplement of paper PMC9694430
Where a name gives a salt, the structure may show the parent alone.

Tests used:
Assay in all cases: thermal shift delta Tm vs DMSO control; higher = stronger stabilization (binding)
Conditions in all cases: 12.5 µM; protein concentration 2 µM
[1] = test system: LOC_OS01G01410-cb001
In short: (§1)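 The melting temperature shift given here is a triplicate mean, measured against protein that received only DMSO. Melting temperatures came from Boltzmann fits of differential scanning fluorimetry data on E. coli-expressed, purified rice kinase domain constructs. Each 19.5 μl well contained 2 μM kinase, 100 mM potassium phosphate pH 7.5, 150 mM NaCl, 10% glycerol, 5 × SYPRO Orange and compound in DMSO. Plates were scanned from 25°C to 95°C at 0.05°C/s.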

[2] = test system: LOC_OS01G02750-cb003
In short: as §1

[3] = test system: LOC_OS01G10900-cb004
In short: as §1

[4] = test system: LOC_OS01G13800-cb001
In short: as §1

[5] = test system: LOC_OS01G14860-cb001
In short: as §1

[6] = test system: LOC_OS01G21960-cb002
In short: as §1

[7] = test system: LOC_OS01G39600-cb002
In short: as §1

[8] = test system: LOC_OS01G48390-cb002
In short: as §1

[9] = test system: LOC_OS01G51400-cb002
In short: as §1

[10] = test system: T1, LOC_OS01G52050-cb004
T1 sequence (whole entry): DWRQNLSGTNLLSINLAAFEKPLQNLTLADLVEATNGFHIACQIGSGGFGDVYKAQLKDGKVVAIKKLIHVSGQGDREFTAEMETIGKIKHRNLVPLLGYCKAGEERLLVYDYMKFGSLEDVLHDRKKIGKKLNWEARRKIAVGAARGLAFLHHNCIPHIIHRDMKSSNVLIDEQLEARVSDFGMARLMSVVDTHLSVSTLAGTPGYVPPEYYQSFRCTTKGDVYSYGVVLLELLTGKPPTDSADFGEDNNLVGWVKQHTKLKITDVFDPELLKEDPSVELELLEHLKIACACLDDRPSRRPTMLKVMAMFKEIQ
In short: as §1

[11] = test system: LOC_OS01G57100-cb003
In short: as §1

[12] = test system: LOC_OS01G60330-cb001
In short: as §1

[13] = test system: LOC_OS01G60700-cb002
In short: as §1

[14] = test system: LOC_OS01G63280-cb003
In short: as §1

[15] = test system: LOC_OS01G67340-cb003
In short: as §1

[16] = test system: LOC_OS01G70970-cb002
In short: as §1

[17] = test system: LOC_OS02G07810-cb001
In short: as §1

[18] = test system: LOC_OS02G08530-cb003
In short: as §1

[19] = test system: LOC_OS02G14120-cb001
In short: as §1

[20] = test system: LOC_OS02G17970-cb001
In short: as §1

Row | Compound | thermal shift delta Tm [1] [°C] | thermal shift delta Tm [2] [°C] | thermal shift delta Tm [3] [°C] | thermal shift delta Tm [4] [°C] | thermal shift delta Tm [5] [°C] | thermal shift delta Tm [6] [°C] | thermal shift delta Tm [7] [°C] | thermal shift delta Tm [8] [°C] | thermal shift delta Tm [9] [°C] | thermal shift delta Tm [10] [°C] | thermal shift delta Tm [11] [°C] | thermal shift delta Tm [12] [°C] | thermal shift delta Tm [13] [°C] | thermal shift delta Tm [14] [°C] | thermal shift delta Tm [15] [°C] | thermal shift delta Tm [16] [°C] | thermal shift delta Tm [17] [°C] | thermal shift delta Tm [18] [°C] | thermal shift delta Tm [19] [°C] | thermal shift delta Tm [20] [°C]
1 | CC(C)(C)NC(=O)c1cncn1C1CCN(c2ccc(-c3nnc(C(F)(F)F)o3)cn2)CC1 | 0.22 | 0.89 | 0.11 | -0.25 | 0.2 | 0.13 | -0.63 | 0.3 | 0.06 | 0.97 | -0.21 | 0.32 | -0.26 | -0.16 | 0.05 | 0.37 | -1.16 | 0.52 | 0.95 | -0.2
2 | C#Cc1cccc(Nc2ncnc3cc(OCCOC)c(OCCO)cc23)c1 | 1.63 | 0.85 | 1.08 | 0.74 | 0.28 | 0.99 | 2.63 | 2.12 | 0.19 | 1.63 | 0.15 | 0.3 | 0.24 | -0.13 | -0.22 | 0.5 | 1.32 | 1.16 | 4.33 | -0.01
3 | N=C(N)NC(=N)NCCc1ccccc1 [Phenformin HCl] | 0.54 | 0.14 | 0.3 | -0.2 | 0.25 | 0.77 | -0.37 | 0.38 | 0.25 | 0.48 | 2.51 | 0.5 | 0.54 | 0.18 | -0.23 | 0.29 | 0.75 | -0.63 | 1.22 | 0.39
4 | CNC(=O)c1cc(Oc2ccc(NC(=O)Nc3ccc(Cl)c(C(F)(F)F)c3)cc2)ccn1 [Sorafenib Tosylate] | 2.14 | 5.21 | 1.97 | 1.97 | 5.9 | 2.13 | 2.03 | 2.56 | 1.31 | 5.16 | 4.07 | 3.91 | 1.77 | 9.15 | 0.52 | 1.83 | 2.2 | 1.92 | 3.45 | 1.56
5 | C[C@H]1[C@H](C)CC[C@]2(C(=O)O)CC[C@]3(C)C(=CC[C@@H]4[C@@]5(C)C[C@@H](O)[C@H](O)[C@@](C)(CO)[C@@H]5CC[C@]43C)[C@H]12 [Asiatic Acid] | 0.45 | -0.18 | 0.15 | 1.17 | 0.23 | 0.75 | 0.1 | 0.45 | 0.17 | 0.2 | 2.35 | 0.45 | 0.54 | -0.01 | 0.72 | 0.06 | 0.83 | 0.74 | 0.58 | 0.33
6 | C#Cc1cccc(Nc2ncnc3cc(OCCOC)c(OCCOC)cc23)c1 [Erlotinib] | 0.56 | 0.35 | 0.59 | 0.04 | 0.32 | 0.72 | 2.19 | 0.85 | -0.14 | 0.19 | -0.31 | -0.11 | 0.43 | -0.09 | 0.02 | 0.34 | -0.06 | 0.9 | 1.45 | 0.75
7 | COc1ccc(CC(=O)Nc2nc3c(s2)CCc2ccccc2-3)cc1OC | 0.68 | 1.06 | 0.85 | 0.28 | 0.9 | 0.69 | 0.43 | 1.55 | -0.32 | 2.89 | 2.6 | 0.9 | 0.11 | 0.2 | 1.18 | 0.74 | -0.24 | 0.98 | 2.82 | 0.81
8 | NC(=O)c1cnc(N[C@@H]2CCCC[C@@H]2N)nc1Nc1cccc(-n2nccn2)c1 | 0.52 | 0.79 | -0.04 | -0.14 | 3.33 | 1.47 | 0.85 | 0.37 | 1.02 | 5.03 | 2.55 | 0.94 | 1.04 | 0.28 | 0.99 | 2.19 | -0.28 | 4.36 | 2.99 | 1.5
9 | CC1=C(C(=O)Nc2ccc3[nH]ncc3c2)C(c2ccc(F)cc2)NC(=O)N1 (stereo not given) | 0.44 | 1.19 | 0.21 | 0.88 | 0.96 | 0.9 | 0.5 | 0.28 | 0.23 | 4.76 | 2.16 | 0.38 | 0.62 | 0.82 | 0.41 | 0.4 | -0.36 | 0.77 | 2.32 | 0.88
10 | CNC(=O)c1ccccc1Nc1nc(Nc2ccc(N3CCOCC3)cc2OC)ncc1Cl | 0.74 | 1.05 | 1.53 | -0.3 | 0.28 | 0.37 | -6.71 | 0.8 | 0.36 | 1.17 | 2.81 | 0.04 | 1.25 | 0.09 | 0.32 | 2.69 | 0.19 | 4.3 | 5.33 | 1.35
11 | COCC(=O)NC/C=C/c1ccc2ncnc(Nc3ccc(Oc4ccc(C)nc4)c(C)c3)c2c1 | 1.96 | 0.21 | 0.42 | 0.2 | 0.11 | -0.07 | 1.61 | 0.4 | 0.03 | 0.35 | -0.71 | 0.77 | 0.69 | -0.33 | -0.68 | 0.44 | 0.15 | 0.52 | -0.57 | -0.14
12 | CNC(=O)CN1CCC(Oc2cc3c(Nc4cccc(Cl)c4F)ncnc3cc2OC)CC1 [Sapitinib (AZD8931)] | 0.6 | 0.72 | 0.42 | -0.22 | 0.2 | 0.31 | 0.43 | 0.44 | -0.05 | 0.01 | 0.77 | 0.15 | 0.56 | 0.07 | -0.27 | -0.1 | 0.32 | 0.51 | 2.09 | -0.13
